# Laboratory results reported in PubChem BioAssay (Tox21).
# Records with an inconclusive call do not appear. A number with no mark means an inactive call. Calls come from the whole dose curve; as a rule, active = well fitted cell-killing curve with a large enough effect in the repeat runs; inconclusive = weak or mixed curves; inactive = flat fitted curve, though single readings scatter.
# Assay: qHTS RealTime-Glo MT Cell Viability Assay in HepG2 cells - 24 hour (AID 1224867); note: nearly all actives have a fitted effect of over 50% in size
# Details: RealTime-Glo luminescence; series mostly up to 76.8 µM; activity change, negative = cytotoxicity: at the top concentration
# Outline: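 Real-time, nonlytic viability: 600 HepG2 cells/well mixed with NanoLuc enzyme plus prosubstrate; 5 h settle, compound (DMSO) added by pintool; luminescence monitored over 40 h at 37 C.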
# % is set by controls: 0 for no effect and ±100 for the full control effect.
row,SMILES,"activity change, negative = cytotoxicity"
1,O=C1c2ccccc2C(=O)C1c1ccc2cc(S(=O)(=O)O)cc(S(=O)(=O)O)c2n1,-18.9%
2,CCCCCCCCCCCCN1CCOCC1,-0.38%
3,CC(=O)c1ccc(Cl)c(Cl)c1Cl,1.55%
4,CC(C(=O)O)c1ccc(/C=C2\CCCCC2=O)cc1 (stereo not drawn),6.25% [at 35.3 µM]
5,COC=O,4.56% [at 6.97 µM]
6,Cc1c(N=C=O)cccc1N=C=O,0.781%
7,CC(=O)c1cccnc1,4.52%
8,O=[N+]([O-])c1ccc(Cl)cc1Cl,2.41%
9,CCCCCCCCNC,0.999%
10,C=C(C)C(=O)OCCCCCCCCCCOC(=O)C(=C)C,-3.86%
11,Cc1cc(C)c(C)c(O)c1,-3.51%
12,CCC(=O)O[C@]1(C(=O)COC)[C@@H](C)C[C@H]2[C@@H]3CCC4=CC(=O)C=C[C@]4(C)C3(F)[C@@H](O)C[C@@]21C (stereo partly drawn),-12.5% [at 35.3 µM]
13,CCN(CC)CC(=O)OCC(=O)[C@@]1(O)CC[C@H]2[C@@H]3CCC4=CC(=O)CC[C@]4(C)[C@H]3[C@@H](O)C[C@@]21C,-1.24% [at 35.3 µM]
14,C=CC(=O)OCCCCCCCCCC,1.65%
15,O=C(Cl)c1ccc(F)c(Cl)c1,-5.31%
16,O=C(NC1CCN(CCc2c[nH]c3ccccc23)CC1)c1ccccc1,-5.41% [at 35.3 µM]
17,CCOc1ccccc1O,-5.66%
18,CCN(CCCCOC(=O)c1ccc(OC)c(OC)c1)C(C)Cc1ccc(OC)cc1 (stereo not drawn),-10.2% [at 35.3 µM]
19,CC1(C)CC(O)CC(C)(C)N1[O],0.191%

row,SMILES,"activity change, negative = cytotoxicity"
1,Cc1nc2sccn2c(=O)c1CCN1CCC(=C(c2ccc(F)cc2)c2ccc(F)cc2)CC1,-17.2% [at 35.3 µM]
2,CC(=O)S[C@H](C(=O)N[C@H]1Cc2ccccc2[C@H]2CCC[C@@H](C(=O)O)N2C1=O)C(C)C,1.13%
3,CCOC(OCC)OCC,1.04%
4,Cc1c(Cl)cccc1Nc1ccccc1C(=O)O,0.0795% [at 35.3 µM]
5,COC(=O)c1cc(Cl)ccc1[N+](=O)[O-],2.3%
6,O=C(Nc1ccc2c(c1)Cc1ccccc1-2)C(F)(F)F,0.751%
7,O=C(OCCCCCOC(=O)c1ccccc1)c1ccccc1,-6.58%
8,O=C1OC(=O)C2CC=CCC12 (stereo not drawn),0.27%
9,O=C1C=CCCC1,0.795%
10,O=C(O)CNc1ccccc1,1.6%
11,O=C(O)c1cccnc1Nc1cccc(C(F)(F)F)c1,0.429% [at 35.3 µM]
12,O=Cc1ccc([N+](=O)[O-])cc1,-1.73%
13,O=C(O)c1cccc(C(=O)O)c1C(=O)O,-1.06%
14,O=C(Nc1ccccc1)c1cc([N+](=O)[O-])ccc1Cl,-7.95%
15,C/C=C1\[C@H]2C=C(C)C[C@]1(N)c1ccc(=O)[nH]c1C2,0.52% [at 35.3 µM]
16,FC(F)(Cl)C(F)(Cl)Cl,-0.339%
17,CC(CC(C#N)(c1ccccc1)C(C)C)N(C)C (stereo not drawn),0.103% [at 35.3 µM]
18,CO[C@@H]1COCC[C@@H]1N[C@@H]1CC[C@@](C(=O)N2CCc3ncc(C(F)(F)F)cc3C2)(C(C)C)C1,2.1%
19,CC[C@H](NC(C)C)[C@H](O)c1ccc(O)c2[nH]c(=O)ccc12,1.89% [at 35.3 µM]
